Each structure is given as a SMILES string. Compounds without any hit were thinned out: in the full panel of roughly 83,000, 20% have a hit.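 Testing used 96-well plates and a 48-hour single-concentration exposure. Example: -40 means 40% of the starting cells died.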 Calls of active or inactive are those of the source. How the source made its calls: active means growth percent below 10; inactive means the rest.

The subject of the assay is HS 578T breast. Description: NCI-60 one-dose screen, 48 h (100 = growth as untreated, 0 = no growth, -100 = all killed). The settings on record: 10 µM unless noted.
On to `ClC(Cl)c1nc(-c2cccs2)n2nc(-c3ccccc3)cc2n1`, for which the growth is -21.1% (active). As to `O=C(COc1ccc(C2SCC(=O)N2c2ccccc2)cc1)c1ccccc1` (centres undefined), the growth was 94.1% (inactive). The same measure for `c1ccc(-c2n(Cc3ccc4ccccc4c3)c3c4ccccc4c4ccccc4c3[n+]2Cc2ccc3ccccc3c2)cc1`: -42.9% (active); for `O=C1[C@@H]2Cc3c([nH]c4ccccc34)[C@H](c3c(Cl)cccc3Cl)N2C(=O)CN1C1CCN(Cc2c(F)cccc2F)CC1`: 44.7% (inactive); for `NCCN1CCN(c2nc(-c3ccccc3)nc3nc(-c4ccccc4)oc23)CC1`: 100% (inactive). As to `C/C(=C(/C)C1CC1CCN(C(=O)c1ccccn1)S(=O)(=O)c1ccc(C)cc1)C1CCCCC1` (centres undefined), the growth is 102% (inactive). To `Cc1nn(-c2ccccc2)cc1/C=N/Nc1nc(Nc2ccccc2)nc(Nc2ccc(S(N)(=O)=O)cc2)n1` belongs 13.8% (inactive).

Regarding `Brc1cccc(/C=N/Nc2nc(N/N=C/c3cccc(Br)c3)nc(N3CCOCC3)n2)c1`, the growth was 66.2% (inactive). The same measure for `COc1cc(/C=C2\SC(=O)NC2=O)ccc1OCC(=O)Nc1ccc(C(=O)/C=C/c2cc3ccccc3nc2Cl)cc1`: 99.1% (inactive). To `O=c1oc2ccc(-c3ccc(F)cc3F)cc2c(=O)n1-c1ccc(F)c(F)c1` belongs 1.72% (active); to `CC[C@@](C)(NC(=O)C(C)(C)NC(=O)[C@@H](NC(=O)[C@@H]1CCCN1C(=O)C(C)(C)NC(=O)[C@H](CC(C)C)NC(=O)CNC(=O)C(C)(C)NC(=O)[C@@H](NC(=O)C(C)(C)NC(=O)[C@H](CCC(N)=O)NC(=O)[C@H](C)NC(=O)C(C)(C)NC(=O)[C@H](C)NC(=O)C(C)(C)NC(=O)[C@@H]1CCCN1C(=O)C(C)(C)NC(C)=O)C(C)C)C(C)C)C(=O)N[C@@H](CCC(N)=O)C(=O)N[C@@H](CCC(N)=O)C(=O)N[C@H](CO)Cc1ccccc1`, 52.1% [4.25 µM] (inactive). The same measure for `O=C(/C=C/c1cn(-c2ccccc2)nc1-c1ccc(Cl)cc1)c1cc2ccccc2oc1=O`: 66.5% (inactive). Turning to `CCN1C(=O)N(CC)C2SC(N/N=C/c3ccc(OC)cc3)=NC21` (centres undefined), the growth was 31.9% (inactive). The same measure for `O=C(O)c1ccc(-n2cc(CNc3ccc(F)cc3)c(-c3ccc(C(F)(F)F)cc3)n2)cc1`: 88.8% (inactive); for `COc1cc(/C=C/C(=O)c2ccc(NC(=O)COc3cccc4cccnc34)cc2)cc(OC)c1OC`: 93.8% (inactive); for `COc1cc(CNC(=O)Cc2ccccc2[N+](=O)[O-])ccc1OCC(=O)NO`: 108% (inactive). With `Oc1ccc(CSc2nnc(-c3cnccn3)o2)c2cccnc12`, the growth is 19% (inactive).

Consider `O=C(NCCCNc1cc(-c2cn(-c3ccccc3)nc2-c2cccc(O)c2)ccn1)Nc1ccc(F)cc1`, for which the growth is -21.4% (active). Turning to `COc1ccc(-c2nn(-c3ccccc3)cc2/C=C/C(=O)c2ccc(NC(=O)CCCCCCC(=O)NO)cc2)cc1`, the growth is 87.2% (inactive). Turning to `O=C1[C@H]2Cc3c([nH]c4ccccc34)[C@@H](c3c(Cl)cccc3Cl)N2C(=O)CN1C1CCN(Cc2ccccc2)CC1`, the growth was 87.6% (inactive). To `COc1cccc(/C=C/C(=O)c2ccc(NC(=O)COc3cccc4cccnc34)cc2)c1` belongs 100% (inactive); to `CCCC(=O)NC(c1cccnc1)c1cc(Cl)c2cccnc2c1O` (centres undefined), 17.3% (inactive). Regarding `C/C(=N/Nc1nc(N/N=C(/C)c2ccc([N+](=O)[O-])cc2)nc(N2CCOCC2)n1)c1ccc([N+](=O)[O-])cc1`, the growth is 78.7% (inactive). Regarding `Oc1ccc(CSc2nnc(-c3cnccn3)n2-c2ccccc2)c2cccnc12`, the growth was 29.4% (inactive). Turning to `CCOC(=O)C1=C(C)Nc2nc3ccccc3n2C1c1ccccc1` (centres undefined), the growth was 97.7% (inactive). For `Oc1ccc(CSc2nnc(-c3ccc(Br)cc3)o2)c2cccnc12`, the growth was -2.18% (active).

Take `CNC(=O)c1cc(N2CCc3cc(NC(=O)Nc4ccc(Cl)c(Cl)c4)ccc32)ccn1`: the growth was 62% (inactive).

Take `COc1cc2cc(Oc3ccc(NC(=O)Nc4cc(C(F)(F)F)cc(C(F)(F)F)c4)cc3)c(C)nc2cc1OCCN(C)C`: the growth was 101% (inactive).

For `Cc1cc(O)c(=O)cc2c1C[C@H]1CC(C)(C)/C=C/C[C@]3(C)Oc4cc(=O)c(O)cc(C)c4C[C@H]3C[C@H](O)[C@@]1(C)O2`, the growth was 18.7% (inactive).

Take `COc1ccc(-c2nnc(SCc3ccc(O)c4ncccc34)n2-c2ccccc2)cc1`: the growth was 22.1% (inactive). As for `O=C(CCCCCCN1CC(=O)N2[C@@H](c3ccc(Cl)c(F)c3)c3[nH]c4ccccc4c3C[C@H]2C1=O)NO`, the growth was 98.4% (inactive). The same measure for `Oc1ccc(CSc2nnc(-c3ccccc3)n2-c2ccccc2)c2cccnc12`: 9.17% (active); for `Cc1ccc(NC(=O)c2ccc(CN3CCN(C)CC3)c(C(F)(F)F)c2)cc1Oc1ccc(-c2[nH]nc3ncnc(N)c23)cc1`: 72.8% (inactive); for `CC(c1ccccc1)N1C(=O)/C(=C/c2csc(C#N)n2)SC1=S` (centres undefined): 103% (inactive). For the molecule `O=C(COc1ccc(C2SCC(=O)N2c2ccc(F)cc2)cc1)c1ccccc1` (centres undefined), the growth is 96.7% (inactive). Take `COc1ccc(-c2nnc(SCc3ccc(O)c4ncccc34)o2)cc1`: the growth is -0.148% (active). To `O=c1[nH]c(CNc2ccc(NCc3c(-c4ccccc4)no[n+]3[O-])cc2)nc2c1cnn2-c1ccccc1` belongs 85.8% (inactive); to `COc1ccc(N)cc1C(=O)Nc1cccc(-c2cc(=O)c3c(OC)c(OC)c(OC)cc3o2)c1`, 58.3% (inactive); to `CCCC(=O)NC(c1cccnc1)c1cc(C(C)=O)c2cccnc2c1O` (centres undefined), 69.6% (inactive).

The record behind these values is PubChem BioAssay (NCI).
